High-throughput results as filed in PubChem.
Gal4-VP16 FLuc: VP16 counterscreen qHTS for inhibitors of ROR gamma transcriptional activity; Drosophila S2 Gal4-VP16 UAS-luciferase, luminescence, 20 h; Potency, µM (series often up to 53.6 µM), without a hit: top-dose activity, negative = inhibition, usual class: inhibitors; 310,000 compounds, 3.5% hits;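 note: Gal4-VP16 expression switched on by copper sulfate through the metallothionein promoter; potency is the fitted concentration of half-maximal effect; nearly all actives have a fitted effect of over 50% in size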
DT40 TDP1 CPT: qHTS for Inhibitors of human tyrosyl-DNA phosphodiesterase 1 (TDP1): qHTS in cells in presence of CPT | Potency, µM (top dose mostly 46.2 µM), without a hit: at the top dose activity change, negative = growth inhibition, usual class: inhibitors | 420,000 compounds, 12% hits | chicken DT40 Tdp1-/-;hTDP1 cells + 20 nM CPT, ATP luminescence, 48 h; note: potency is the fitted concentration of half-maximal effect; nearly all actives have a fitted effect of over 55% in size
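Chicken DT40 Tdp1-/- cells stably complemented with human TDP1 were seeded at 400 cells/well in medium containing 20 nM camptothecin, exposed to pin-transferred compounds, and grown at 37 °C for at least 48 hr. Viability was read as ATP luminescence.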
ELG1 repair inh: qHTS screen for small molecules that inhibit ELG1-dependent DNA repair in human embryonic kidney (HEK293T) cells expressing luciferase-tagged ELG1; Potency, µM (top dose mostly 46.1 µM), without a hit: at the highest dose activity change, negative = inhibition, actives largely listed as inhibitors; 330,000 compounds, 2.3% hits; AID 504467, 2011; HEK293T ELG1-luciferase reporter, luminescence, 16 h; DNA damage induced by 5-fluorouridine; note: potency is the fitted concentration of half-maximal effect; nearly all actives have a fitted effect of over 55% in size
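Step one: seed 2,000 cells per well. Step two: pin-transfer compound or DMSO alongside 5-fluorouridine. Step three: incubate 16 hr, 37 °C, 5% CO2. Step four: add ONE-Glo, wait 30 min, read luminescence.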
IL-1B inflam inh: qHTS for Inhibitors of Inflammasome Signaling: IL-1-beta AlphaLISA Primary Screen. THP-1 LPS/ATP IL-1B secretion, AlphaLISA, 16 h; stronger effect = lower value. activity change, % at 57.5 µM. 360,000 compounds, 4.7% hits. AID 743279, 2014; in the data active = activity change below about -50%; inconclusive = mostly about -30% to -49%
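THP-1 cells pretreated 1 hr with compounds (up to 57.5 uM final), then stimulated with LPS (250 ng/mL final) plus ATP (1.25 mM final); secreted IL-1B measured by AlphaLISA after 16 hr, decreased signal indicating inhibition.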
RORgamma inh: qHTS for inhibitors of ROR gamma transcriptional activity; Drosophila S2 Gal4-RORgamma UAS-luciferase reporter, 20 h; Potency, µM (highest dose often 53.6 µM), inactives show at the top dose activity change, negative = inhibition, usual class: inhibitors; 310,000 compounds, 5.4% hits; AID 2551, 2010; Nuclear receptor ROR-gamma (Mus musculus), P51450; note: potency is the fitted concentration of half-maximal effect; nearly all actives have a fitted effect of over 60% in size
Target sequence (P51450 whole entry, looked up, the tested form may be a part): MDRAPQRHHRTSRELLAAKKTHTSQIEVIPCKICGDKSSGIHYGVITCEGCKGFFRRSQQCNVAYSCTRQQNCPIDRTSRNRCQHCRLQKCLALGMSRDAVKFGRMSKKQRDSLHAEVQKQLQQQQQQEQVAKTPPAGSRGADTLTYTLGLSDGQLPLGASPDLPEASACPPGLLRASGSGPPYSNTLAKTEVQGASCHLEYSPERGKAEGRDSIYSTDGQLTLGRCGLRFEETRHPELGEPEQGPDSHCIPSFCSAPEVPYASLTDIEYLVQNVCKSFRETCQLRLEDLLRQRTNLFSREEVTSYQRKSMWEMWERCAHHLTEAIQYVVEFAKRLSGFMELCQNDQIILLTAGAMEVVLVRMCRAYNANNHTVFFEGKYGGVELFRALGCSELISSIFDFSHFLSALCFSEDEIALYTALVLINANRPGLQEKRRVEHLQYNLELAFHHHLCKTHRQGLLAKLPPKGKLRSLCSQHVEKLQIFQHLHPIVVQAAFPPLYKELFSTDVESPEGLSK
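Stable Schneider cell line, Gal4 DNA-binding domain fused to ROR gamma, UAS-luciferase. Cmpd 1 hr RT → CuSO4 700 uM final → 20 hr RT → luciferase reagent 10 min → luminescence.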
TDP1 cell noCPT: qHTS for Inhibitors of human tyrosyl-DNA phosphodiesterase 1 (TDP1): qHTS in cells in absence of CPT; Potency, µM (doses to about 46.2 µM), inactives show top-dose activity change, negative = growth inhibition, most hits filed as inhibitors; 420,000 compounds, 15% hits; DT40 Tdp1-/- hTDP1 cells, no CPT, ATP luminescence, 48 h; note: potency is the fitted concentration of half-maximal effect; nearly all actives have a fitted effect of over 55% in size
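Chicken DT40 Tdp1-/- cells complemented with human TDP1, screened without camptothecin (DMSO vehicle only), 400 cells/well. Compounds pin-transferred, cells incubated at 37 °C for at least 48 hr. Growth read as ATP-dependent luminescence (CellTiter-Glo, 30 min at RT).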
* marks the source's active call; other numbers are inactive results; [ ] = another dose, or the depositor's remark. Rows were chosen to be rich in hits. Some 21% of all compounds tested hit in one or more screens of this group. Unless noted, calls come from the whole dose curve; as a rule, active = well fitted curve in the direction sought with a large enough effect; inconclusive = small, poorly fitted or top-dose-only effect, or another doubt; inactive = no such curve, though single readings can be large; an effect the other way counts as inactive or inconclusive. % is set by controls: 0 for no effect and ±100 for the full control effect.

What do the screens show for `COc1ccc(C(=O)NC2CCCN(Cc3ccc(Cl)cc3)C2)c(OC)c1` (stereo not drawn)?
Gal4-VP16 FLuc: 1%; DT40 TDP1 CPT: 16µM*; ELG1 repair inh: inconclusive; IL-1B inflam inh: -25; RORgamma inh: inconclusive; TDP1 cell noCPT: 12µM*

Results for CCOc1ccccc1CNC(=O)c1cc(-c2ccc(C)c(C)c2)nc2ccccc12 ?
DT40 TDP1 CPT: 21µM*; TDP1 cell noCPT: inconclusive

Results for Cc1ccc2c(CC(=O)N3CCOc4ccc(CN5C[C@@H](C)O[C@@H](C)C5)cc4C3)cc(=O)oc2c1 ?
DT40 TDP1 CPT: 21%[9.04 µM]; TDP1 cell noCPT: -14%

Results for Cc1ccc(S(=O)(=O)N2CCC(=O)N([C@H](COCc3cccc(C(F)(F)F)c3)Cc3ccccc3)CC2)cc1 ?
Gal4-VP16 FLuc: -4%[40.7 µM]; RORgamma inh: -21%[40.7 µM]

Results for Cc1cccc(OCC(=O)NCc2ccc3c(c2)CCN3C(=O)c2ccc(Cl)cc2)c1 ?
DT40 TDP1 CPT: -4%; TDP1 cell noCPT: -5%

What do the screens show for `O=C(N/C(=C\c1ccco1)C(=O)N1CCOCC1)c1ccccc1Cl`?
Gal4-VP16 FLuc: -2%; DT40 TDP1 CPT: 3%; ELG1 repair inh: 0%; IL-1B inflam inh: 0; RORgamma inh: -4%; TDP1 cell noCPT: -14%

What do the screens show for `O=C(c1ccc2c(c1)N(Cc1ccc(F)cc1)C(=O)c1ccccc1S2=O)N1CCC(Cc2ccccc2)CC1` (stereo not drawn)?
DT40 TDP1 CPT: 16µM*; TDP1 cell noCPT: 15µM*

How did COC(=O)[C@]1(Sc2ccc(OC)cc2)CC(=O)N[C@@H]1c1ccccc1 do in these assays?
DT40 TDP1 CPT: inconclusive; IL-1B inflam inh: 39; TDP1 cell noCPT: 18µM*

Results for Cc1ccc(-c2nc3ccc(Cl)cn3c2CC2CCCCC2)cc1 ?
DT40 TDP1 CPT: -20%; IL-1B inflam inh: -22; TDP1 cell noCPT: inconclusive

What do the screens show for `CC[C@H](C)[C@@H](NC(=O)O[C@H]1C(=O)c2ccc(OC)cc2O[C@@H]1c1ccc2c(c1)OCO2)C(=O)OC`?
Gal4-VP16 FLuc: 1%; RORgamma inh: 8%

What do the screens show for `COc1ccc2nc(NC(C)=O)sc2c1`?
Gal4-VP16 FLuc: -1%; DT40 TDP1 CPT: inconclusive; ELG1 repair inh: inconclusive; IL-1B inflam inh: -12; RORgamma inh: 2%; TDP1 cell noCPT: inconclusive

Results for COc1ccc(N2C(=O)CC(NC34CC5CC(CC(C5)C3)C4)C2=O)c(OC)c1 (stereo not drawn) ?
Gal4-VP16 FLuc: 3%; DT40 TDP1 CPT: 6%; ELG1 repair inh: 16%; IL-1B inflam inh: 8; RORgamma inh: -32%; TDP1 cell noCPT: -2%

What do the screens show for `Cc1ccc(C(=O)c2cn(Cc3ccccc3)c3ccccc3c2=O)cc1`?
DT40 TDP1 CPT: 23µM*; TDP1 cell noCPT: 21µM*

How did CC(=O)C1=C(C)NC(SCC(=O)c2ccc(F)cc2)=C(C#N)C1c1ccco1 (stereo not drawn) do in these assays?
Gal4-VP16 FLuc: 4%; DT40 TDP1 CPT: inconclusive; ELG1 repair inh: inconclusive; IL-1B inflam inh: -85*; RORgamma inh: 17%; TDP1 cell noCPT: inconclusive

How did Cc1ccc2nc(-c3ccc(O)c(O)c3)cn2c1 do in these assays?
Gal4-VP16 FLuc: inconclusive; DT40 TDP1 CPT: inconclusive; ELG1 repair inh: inconclusive; IL-1B inflam inh: -7; RORgamma inh: 4%[1.91 µM]; TDP1 cell noCPT: 21µM*

How did CCOC(=O)C1CCCN(C(=O)c2ccc3c(c2)N(Cc2ccccc2)C(=O)c2ccccc2S3=O)C1 (stereo not drawn) do in these assays?
Gal4-VP16 FLuc: -14%[10 µM]; DT40 TDP1 CPT: inconclusive; ELG1 repair inh: -9%; IL-1B inflam inh: 0; RORgamma inh: -2%; TDP1 cell noCPT: 18µM*

How did CCOC(=O)OCC1OC(C#Cc2ccc(C)cc2C)C=CC1OC(=O)OCC (stereo not drawn) do in these assays?
Gal4-VP16 FLuc: 10%[10 µM]; RORgamma inh: 12%[10 µM]

Results for O=C(CSc1ncnc2scc(-c3ccccc3)c12)N1CCN(Cc2ccc3c(c2)OCO3)CC1 ?
Gal4-VP16 FLuc: inconclusive; DT40 TDP1 CPT: inconclusive; ELG1 repair inh: inconclusive; IL-1B inflam inh: -25; RORgamma inh: 22µM*; TDP1 cell noCPT: 13µM*

What do the screens show for `O=c1c2ccccc2nc(-c2ccccc2)n1Cc1ccco1`?
Gal4-VP16 FLuc: 12%; DT40 TDP1 CPT: -16%; ELG1 repair inh: -2%; IL-1B inflam inh: -1; RORgamma inh: 33%; TDP1 cell noCPT: inconclusive

How did COc1ccc(SC[C@H](C)CN2CC[C@H](NC(=O)OCc3ccccc3)CCC2=O)cc1 do in these assays?
DT40 TDP1 CPT: inconclusive; ELG1 repair inh: inconclusive; IL-1B inflam inh: 28; TDP1 cell noCPT: 23µM*

How did Cc1nc(C)c(C(=O)Nc2ccccc2)s1 do in these assays?
Gal4-VP16 FLuc: 2%; DT40 TDP1 CPT: -1%; ELG1 repair inh: inconclusive; IL-1B inflam inh: -17; RORgamma inh: 1%; TDP1 cell noCPT: -20%

How did CC1CCCC(NC(=O)COC(=O)/C=C/c2ccc(F)cc2)C1C (stereo not drawn) do in these assays?
DT40 TDP1 CPT: -12%; ELG1 repair inh: inconclusive; IL-1B inflam inh: -4; TDP1 cell noCPT: -14%

How did COc1ccc(-c2ccc(C(=O)NCC3CC3)c3occc23)c(C)c1 do in these assays?
DT40 TDP1 CPT: 21µM*; IL-1B inflam inh: inconclusive; TDP1 cell noCPT: inconclusive

How did O=C(Nc1nc(-c2ccccn2)cs1)c1ccc2c(c1)OCCO2 do in these assays?
Gal4-VP16 FLuc: 10µM*; DT40 TDP1 CPT: 3.3µM*; ELG1 repair inh: inconclusive; IL-1B inflam inh: 55; RORgamma inh: 3.2µM*; TDP1 cell noCPT: 3.3µM*

How did CCOCCCNC(=O)C(NC(=O)c1ccc(NC(C)=O)cc1)c1ccc(Cl)cc1 (stereo not drawn) do in these assays?
Gal4-VP16 FLuc: -7%; DT40 TDP1 CPT: 4%; ELG1 repair inh: -2%; IL-1B inflam inh: -17; RORgamma inh: 5%; TDP1 cell noCPT: -11%

How did OC1CCCN(CC(O)COc2ccc(-c3ccccc3)cc2)C1 (stereo not drawn) do in these assays?
Gal4-VP16 FLuc: -1%; DT40 TDP1 CPT: inconclusive; ELG1 repair inh: inconclusive; IL-1B inflam inh: -26; RORgamma inh: -19%; TDP1 cell noCPT: 23µM*

What do the screens show for `COc1ccc(CCNC(=O)c2ccc(-c3ccc([N+](=O)[O-])cc3Cl)o2)cc1`?
Gal4-VP16 FLuc: -1%; DT40 TDP1 CPT: inconclusive; ELG1 repair inh: 5%; IL-1B inflam inh: inconclusive; RORgamma inh: 17%; TDP1 cell noCPT: inconclusive
